Source: PubChem BioAssay (NCATS)
Activity calls are given as the source filed them. The rule behind the calls is not given here.

Experiment: qHTS profiling of the MIPE4 collection as inhibitors of Plasmodium falciparum (HB3) proliferation (AID 743347);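 note: plate controls were DMSO vehicle wells for no effect and artemisinin wells for full effect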
Settings: P. falciparum HB3 in erythrocytes, SYBR Green DNA, 72 h; at 28.5 µM (top of the series)
Method in brief: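 Erythrocytes infected with P. falciparum (0.3% parasitemia, 2.5% hematocrit) incubated with compounds 72 h at 37 C, 5% CO2. Lysis with saponin/Triton buffer containing SYBR Green I, overnight at room temperature in the dark; DNA fluorescence (485/535 nm) normalised to 0.29 uM artemisinin and DMSO.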

Compared with `CN[C@@H]1Cc2cccc3[nH]c(=O)n(c23)C1`, `CC(C)[C@H]1C(=O)N[C@H](CO)Cc2c[nH]c3cccc(c23)N1C` is higher in growth, % of control: 85.5% for the first, 88.8% for the second.

First: CCOC(=O)c1cncn1[C@H](C)c1ccccc1
Second: O=S(=O)(F)Cc1ccccc1
The growth, % of control of the first is lower: 67.6% for the first, 94% for the second.

Going from `C[C@]12CC[C@H]3[C@@H](CCC4=CC(=O)CC[C@@]43C)[C@H]1CC[C@H]2O` to `CCC(=O)OC1CCC2C3CCC4=CC(=O)CC[C@@]4(C)C3CC[C@]12C` (some centres undefined), the growth, % of control rises from 86.3% to 94.7%.

Compared with `O=S(=O)(CC1CS1)c1ccc(Oc2ccccc2)cc1` (centres undefined), `C[C@](O)(COc1ccc(C#N)cc1)C(=O)Nc1ccc(C#N)c(C(F)(F)F)c1` is lower in growth, % of control: 106% for the first, 9.27% for the second.

First: CN(C)NC(=O)CCC(=O)O
Second: CC(C)N(CCNC(=O)CN1CCCC1=O)C(C)C
The growth, % of control of the first is lower: 106% for the first, 108% for the second.

First: CO[C@H]1CCC(O[C@H]2C[C@H]([C@]3(C)CC[C@]4(C[C@H](O)[C@@H](C)[C@@H]([C@@H](C)C=C(C)C(=O)[C@H](C)C[C@H](C)C(=O)O)O4)O3)O[C@]3(O[C@@H]([C@H]4O[C@@](O)(CO)[C@H](C)C[C@H]4C)C[C@H]3C)[C@H]2C)O[C@H]1C (some centres undefined)
Second: CC[C@@H]1[C@@H](C)O[C@@](O)([C@@H](C)[C@H](O)[C@H](C)[C@H]2OC(=O)C=CC=C[C@@H](C)[C@@H]([C@@H](C)[C@@H](O)[C@H](C)[C@@]3(O)C[C@H](O[C@H]4C[C@H](O)[C@H](O)[C@H](C)O4)[C@H](CC)[C@@H](C)O3)OC(=O)C=CC=C[C@@H]2C)C[C@H]1O[C@H]1C[C@H](O)[C@H](O)[C@H](C)O1
The growth, % of control of the first is lower: 8.74% for the first, 47.6% for the second.

Going from `CSCC[C@@H](NC(=O)[C@@H](Cc1ccccc1)NC(=O)CNC(=O)CNC(=O)[C@@H](N)Cc1ccc(O)cc1)C(=O)O` to `Cc1c(C(=O)Nc2cccc(C(F)(F)F)c2)cc(-c2ccccc2)n1CCCN1CCOCC1`, the growth, % of control falls from 99.5% to 10.9%.

Going from `CC(=CCCC1=CCC(C2=CC(=O)OC2O)OC1O)CCC1=C(C)CCCC1(C)C` (centres undefined) to `CCCCCC[C@H]1C(=O)O[C@H](C)[C@H](NC(=O)c2cccc(NC=O)c2O)C(=O)O[C@@H](C)[C@@H]1OC(=O)CC(C)C`, the growth, % of control falls from 36% to 26.2%.

First: COc1ccc2c(c1)[C@]13CCCCC1C(C2)N(C)CC3 (some centres undefined)
Second: COc1cccc2c1[C@]13CCN(CC4CC4)[C@H](C2)[C@]1(OC)CCC(=O)C3
The growth, % of control of the first is higher: 323% for the first, 69.1% for the second.

Going from `CC(C)(C)[C@]1(O)C[C@@H]2OC(=O)C[C@@]23C(=O)O[C@@H]2OC(=O)[C@H](O)C213` (some centres undefined) to `C[C@]12Cc3cn[nH]c3C[C@@H]1CC[C@@H]1[C@H]2CC[C@@]2(C)[C@H]1CC[C@]2(C)O`, the growth, % of control falls from 75.6% to 47.2%.

Going from `O=c1[nH]c2ccc(Cl)cc2c(N[C@@H]2CN3CCC2CC3)c1-c1nc2ccccc2[nH]1` to `CCN1CCN(C(=O)Cc2ccc(Nc3ncc(F)c(Nc4ccc(C(=O)Nc5ccccc5Cl)cc4)n3)cc2)CC1`, the growth, % of control rises from 2.7% to 7.73%.

Going from `CC1=NN=C(c2ccc(N)cc2)c2cc3c(cc2C1)OCO3` to `CCOC(=O)Nc1ccc(NCc2ccc(F)cc2)cc1N`, the growth, % of control falls from 685% to 15.1%.

First: COc1ccc(C(=O)c2c(C)n(CCN3CCOCC3)c3cc(I)ccc23)cc1
Second: CCOC(=O)c1c(C(C#N)=CN)c2ccc(Cl)c(Cl)c2n1C
The growth, % of control of the first is lower: 33.7% for the first, 89.6% for the second.

First: Oc1ccc2c3c1O[C@H]1c4[nH]c5c(c4C[C@@]4(O)[C@@H](C2)N(CC2CC2)CC[C@]314)C[C@@]1(O)[C@H]2Cc3ccc(O)c4c3[C@@]1(CCN2CC1CC1)[C@H]5O4
Second: CC1(N2CCC(n3c([C@@H]4CCCNC4)nc4ccccc43)CC2)CCCCCCC1
The growth, % of control of the first is lower: 4.03% for the first, 6.13% for the second.

Compared with `CC(O)=C(C#N)C(=O)Nc1cc(Br)ccc1Br`, `C1=C2CCCN[C@H]2[C@@H]2C[C@H]1[C@@H]1CCCCN1C2` is higher in growth, % of control: 93.7% for the first, 94.5% for the second.

Experiment: Immunotoxin (SS1P) sensitization/mitigation study. Vehicle arm (DMEM) (AID 1159513); note: potency is the fitted concentration of half-maximal effect
Settings: cell viability with vehicle (DMEM); series mostly up to 46.1 µM; activity, % of control (viability): at the top concentration

In the case of `Cc1cc2c(cc1C1(c3ccc(C(=O)O)cn3)CC1)C(C)(C)CCC2(C)C`, the “activity, % of control (viability)” value is reported as 95.2% (inactive).
With `CCOc1ccc(Cc2cc([C@@H]3O[C@H](CO)[C@@H](O)[C@H](O)[C@@H]3O)ccc2Cl)cc1` the “activity, % of control (viability)” value was 95.2% (inactive).
In the case of `O=C(O)c1ccc(O)c2ncc(N3CCOCC3)cc12`, the “activity, % of control (viability)” value is reported as 95.2% (inactive).
In the case of `N#Cc1c(O)c2c(-c3ccc(-c4ccccc4O)cc3)csc2[nH]c1=O`, the “activity, % of control (viability)” value is reported as 106% (inactive).
For `NC(=O)c1ccc(I)c([N+](=O)[O-])c1`, the “activity, % of control (viability)” value was 98.5% (inactive).
In the case of `CC(C)(Sc1ccc(CCN(CCCCC2CCCCC2)C(=O)NC2CCCCC2)cc1)C(=O)O`, the “activity, % of control (viability)” value is reported as 91.3% (inactive).

With `COCCn1c2c([n+](Cc3cnccn3)c1C)C(=O)c1ccccc1C2=O` the Potency was 0.0037 µM (active).
For `Cc1c(C(=O)Nc2cccc(C(F)(F)F)c2)cc(-c2ccccc2)n1CCCN1CCOCC1`, the Potency was 23.5 µM (active).
With `COc1cc2c(cc1OC)[C@@H]1C(=O)c3ccc4c(c3O[C@@H]1CO2)C=CC(C)(C)O4` the Potency was 4.18 µM (active).
